Data on 20 compounds can be found in PubChem BioAssay (NCI).

About 83,000 compounds went through this panel and 20% of them were active in at least one assay; those are over-represented in the sample as a whole.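 Activity criterion: percent growth below 10, measured after cells in 96-well plates were exposed to a single compound concentration for 48 hours.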 Values without a mark were called inactive. Calls of active or inactive are those of the source.

Test systems include T-47D breast; MDA-MB-435 melanoma; SW-620 colon; MCF7 breast; HCT-116 colon; KM12 colon; HCC-2998 colon; BT-549 breast.
What all share (experiment): NCI-60 one-dose screen, 48 h (100 = growth as untreated, 0 = no growth, -100 = all killed)
Common to all, as to conditions: 10 µM unless noted

As for `Oc1cc(Nc2ccnc3cc(Cl)ccc23)c2ncccc2c1`, the growth with T-47D breast was 52.1%; with MDA-MB-435 melanoma, 70%; in the test with SW-620 colon it was 66.6%; in the test with MCF7 breast, 61%; with HCT-116 colon it was 69.3%; with KM12 colon, 87.6%.
Take `Cc1cc2c(C(C)C)c(O)c(O)c(C=NCc3ccoc3)c2c(O)c1-c1c(C)cc2c(C(C)C)c(O)c(O)c(C=NCc3ccco3)c2c1O`: the growth is 33.5% in the test on T-47D breast; 67.1% with MDA-MB-435 melanoma; 22.4% in the test with MCF7 breast; 20.7% in the test with HCT-116 colon; 35.5% with HCC-2998 colon; 19.4% with KM12 colon.
Take `O=C(CCN1CCCCC1)c1ccc2ccccc2c1`: the growth in the test on T-47D breast is 91%; in the test on MDA-MB-435 melanoma, 110%; in the test with SW-620 colon, 107%; in the test on MCF7 breast, 87.8%; in the test on HCT-116 colon, 103%; with KM12 colon, 102%.
In the case of `Nc1ccc2c(c1)Cc1cc(NC(=O)C(F)(F)F)ccc1-2`, the growth in the test on T-47D breast is 81.8%; in the test with SW-620 colon, 105%; with MCF7 breast it was 60.1%; in the test on HCT-116 colon, 108%; in the test on HCC-2998 colon it was 105%; in the test with KM12 colon, 97.7%.
Take `CCOC(=O)CCC[P+](c1ccccc1)(c1ccccc1)c1ccccc1`: the growth was 27.5% in the test with T-47D breast; 60.4% in the test on MDA-MB-435 melanoma; 84.7% with SW-620 colon; 59.7% in the test with MCF7 breast; 63.4% with HCT-116 colon; 44.7% in the test with KM12 colon.
`O=C(O)c1cccc(CN2CCN(c3cc4c(cc3F)c(=O)c(C(=O)O)cn4C3CC3)CC2)c1O`: the growth in the test with T-47D breast was 96.6%; in the test with MDA-MB-435 melanoma, 99%; in the test with SW-620 colon it was 102%; in the test with MCF7 breast, 97.6%; in the test on HCT-116 colon, 104%; in the test with HCC-2998 colon it was 105%. Besides, in the test on KM12 colon, the growth is 104%.
In the case of `CC1Cc2c(Cl)ncnc2N(C)c2ccc(O)cc21` (stereo unspecified), the growth was 81.7% in the test with T-47D breast; 30.5% in the test with MDA-MB-435 melanoma; 38.1% with SW-620 colon; 55.1% in the test with MCF7 breast; 65.6% in the test with HCT-116 colon; 59.4% in the test on HCC-2998 colon. Besides, in the test with KM12 colon, the growth was 10.4%.
In the case of `CCCOc1ccc(-c2nc(-c3ccc(N)cc3)cs2)cc1`, the growth with T-47D breast was 84.9%; in the test on MDA-MB-435 melanoma, 107%; in the test with SW-620 colon it was 113%; in the test on MCF7 breast it was 86%; in the test with HCT-116 colon it was 95.5%; in the test on HCC-2998 colon it was 114%. Also, the growth in the test on KM12 colon is 115%.
As for `O=C(O)c1cn(C2CC2)c2cc(N3CCN(Cc4c(O)ccc5ccccc45)CC3)c(F)cc2c1=O`, the growth with T-47D breast was 29.5%; with MDA-MB-435 melanoma, 24.3%; in the test with MCF7 breast, 16.3%; in the test on HCT-116 colon it was 12.7%; in the test with KM12 colon, 37.5%.
For `O=C(N/N=C\c1cc(Cl)ccc1O)N/N=C/c1cc(Cl)ccc1O`, the growth in the test on T-47D breast is 49.6%; in the test with MDA-MB-435 melanoma it was 47.7%; with SW-620 colon it was 42.3%; with MCF7 breast it was 46.2%; with HCT-116 colon, 16%; in the test with HCC-2998 colon, 46.1%. The growth with KM12 colon was 44.4%.
In the case of `COc1ccc(-c2cc(-c3ccccc3)nc(SCCCCCC(=O)NO)n2)cc1`, the growth in the test on T-47D breast was 22.7%; with MDA-MB-435 melanoma it was 37.5%; with SW-620 colon it was 29.7%; in the test with MCF7 breast, 49.8%; with HCT-116 colon, 21.6%; in the test with HCC-2998 colon, 78.8%. The growth in the test with KM12 colon was 70.8%.
Take `COc1ccc(/C=C(/C2=NCCN2)n2ccc3ccccc32)cc1`: the growth with T-47D breast was 86.2%; with MDA-MB-435 melanoma, 89.9%; in the test on MCF7 breast, 83.4%; with HCT-116 colon, 83%; with HCC-2998 colon, 98.5%; in the test with KM12 colon, 95.8%.
In the case of `CC1(C)OC2[C@@H](CNC(=O)NC(=O)NC(=O)CI)O[C@@H](n3cnc4c(NC(=O)Nc5ccccc5)ncnc43)[C@H]2O1` (stereo partly specified), the growth in the test with T-47D breast is 49%; in the test with MDA-MB-435 melanoma, 83.8%; in the test on MCF7 breast, 33%; in the test on HCT-116 colon, 51.2%; in the test with HCC-2998 colon, 94%; with KM12 colon, 84.2%.
On to `CN(C)Cc1ccc[nH]1`, for which the growth with T-47D breast is 83.5%; with MDA-MB-435 melanoma, 110%; in the test on SW-620 colon, 94.6%; in the test on MCF7 breast, 97.9%; in the test on HCT-116 colon, 77.5%; with KM12 colon, 108%.
In the case of `C#CCOc1ccc(C2=NN(CC3CC3)C3N=C(Cl)c4ncn(CC5CC5)c4N23)cc1OCC#C` (stereo unspecified), the growth in the test on T-47D breast was 28.2%; in the test with MDA-MB-435 melanoma, 80.8%; in the test on MCF7 breast, 78.8%; in the test on HCT-116 colon it was 80.5%; in the test on KM12 colon it was 46.6%.
In the case of `O=C(Nc1cccc(F)c1)c1cc(=O)[nH]c2cc(Br)ccc12`, the growth with T-47D breast was 48.1%; with MDA-MB-435 melanoma, -21.8% (active); in the test on SW-620 colon, 27.7%; in the test on MCF7 breast it was 17.6%; in the test with HCT-116 colon, 19.1%; in the test with HCC-2998 colon, 65%. Moreover, the growth in the test on KM12 colon is 21.5%.
As to `OC(c1ccc(Cl)cc1)(c1ccc(Cl)cc1)C(O)(c1ccc(Cl)cc1)c1ccc(Cl)cc1`, the growth is 32.9% in the test on T-47D breast; 29.3% with MDA-MB-435 melanoma; 44.4% with SW-620 colon; 49.7% in the test with MCF7 breast; 7.19% (active) in the test on HCT-116 colon; 48.6% with HCC-2998 colon. Also, the growth in the test on KM12 colon is 24.2%.
Regarding `COc1ccc2nc3cc(Cl)ccc3c(Nc3ccc(O)cc3)c2c1`, the growth was 80% with T-47D breast; 49.1% in the test on SW-620 colon; 24.6% in the test on MCF7 breast; 53.1% in the test with HCT-116 colon; 62.1% in the test on HCC-2998 colon; 63.5% in the test with KM12 colon.
As for `O=S(=O)(NCc1ccccc1)c1ncnc2nc[nH]c12`, the growth in the test on BT-549 breast is 93.7%; in the test with MDA-MB-435 melanoma it was 110%; in the test with SW-620 colon, 103%; with MCF7 breast, 98.1%; with HCT-116 colon, 108%; in the test on HCC-2998 colon, 101%. The growth in the test on KM12 colon was 101%.
Turning to `CCN(CC)c1ccc(/C=C/c2ccc3cc(C)ccc3[n+]2CC)cc1`, the growth in the test with BT-549 breast is 1.38% (active); in the test with MDA-MB-435 melanoma, -33.3% (active); in the test with SW-620 colon, 17.6%; in the test on MCF7 breast, 3.46% (active); with HCT-116 colon it was 7.53% (active); with HCC-2998 colon it was 16.5%.
